How the values were obtained:
Experiment in all cases: log2 ratio of Biotin-Ahx-Ub-VS probe labelling (fragment/DMSO); higher = less target engagement (more negative = stronger competition), active = hit call of the paper (q ≤ 0.05, log2 ratio ≤ -1)
Details in all cases: compound concentration: 200 uM; treatment time: 3 h
[1] = target: T1, ALG13 (UniProt Q9NP73)
T1 sequence (whole entry): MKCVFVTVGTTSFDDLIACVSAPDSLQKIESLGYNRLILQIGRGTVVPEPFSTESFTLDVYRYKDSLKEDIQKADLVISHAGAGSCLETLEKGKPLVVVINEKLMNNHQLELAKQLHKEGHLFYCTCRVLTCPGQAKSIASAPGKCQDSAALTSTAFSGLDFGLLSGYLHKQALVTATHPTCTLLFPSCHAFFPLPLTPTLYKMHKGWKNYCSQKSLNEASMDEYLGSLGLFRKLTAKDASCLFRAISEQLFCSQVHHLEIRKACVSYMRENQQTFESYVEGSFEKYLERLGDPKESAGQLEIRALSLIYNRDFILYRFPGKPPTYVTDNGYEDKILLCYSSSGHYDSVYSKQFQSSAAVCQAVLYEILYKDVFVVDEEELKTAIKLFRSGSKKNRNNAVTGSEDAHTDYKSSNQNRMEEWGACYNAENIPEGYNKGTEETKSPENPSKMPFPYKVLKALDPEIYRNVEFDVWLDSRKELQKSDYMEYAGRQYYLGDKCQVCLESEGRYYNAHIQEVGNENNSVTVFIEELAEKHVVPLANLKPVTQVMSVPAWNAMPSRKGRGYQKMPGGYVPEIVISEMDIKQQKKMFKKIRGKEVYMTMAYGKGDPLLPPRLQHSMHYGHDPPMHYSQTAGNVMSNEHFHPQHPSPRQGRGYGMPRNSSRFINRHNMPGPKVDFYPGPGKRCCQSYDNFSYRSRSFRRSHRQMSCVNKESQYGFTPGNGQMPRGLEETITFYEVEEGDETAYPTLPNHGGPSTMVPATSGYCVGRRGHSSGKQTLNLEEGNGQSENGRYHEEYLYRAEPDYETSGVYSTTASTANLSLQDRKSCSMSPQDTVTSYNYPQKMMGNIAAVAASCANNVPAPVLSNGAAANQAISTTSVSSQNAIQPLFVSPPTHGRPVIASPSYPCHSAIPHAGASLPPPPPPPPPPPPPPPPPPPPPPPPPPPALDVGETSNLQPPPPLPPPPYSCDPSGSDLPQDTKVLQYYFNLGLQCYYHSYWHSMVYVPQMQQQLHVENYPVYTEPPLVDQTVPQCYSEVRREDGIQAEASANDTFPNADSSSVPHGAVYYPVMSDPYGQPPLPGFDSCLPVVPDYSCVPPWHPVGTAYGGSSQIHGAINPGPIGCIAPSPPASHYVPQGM
Outline: (§1)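 Fragment (200 µM) or vehicle was incubated for 3 h with triplicate HEK293T lysate samples of 495 µg, which were then treated with Biotin-Ahx-Ub-VS at 0.5 µM final for 1 h. Labelled DUBs were enriched on NeutrAvidin, digested with LysC and trypsin, and analysed by diaPASEF LC-MS/MS. Values are average log2 fragment/vehicle ratios from an unpaired t-test on global-median-normalised Spectronaut label-free quantities, using proteins with ≥2 unique peptides.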

[2] = target: ATXN3 (UniProt P54252)
Outline: as §1

[3] = target: T2, BAP1 (UniProt Q92560)
T2 sequence (whole entry): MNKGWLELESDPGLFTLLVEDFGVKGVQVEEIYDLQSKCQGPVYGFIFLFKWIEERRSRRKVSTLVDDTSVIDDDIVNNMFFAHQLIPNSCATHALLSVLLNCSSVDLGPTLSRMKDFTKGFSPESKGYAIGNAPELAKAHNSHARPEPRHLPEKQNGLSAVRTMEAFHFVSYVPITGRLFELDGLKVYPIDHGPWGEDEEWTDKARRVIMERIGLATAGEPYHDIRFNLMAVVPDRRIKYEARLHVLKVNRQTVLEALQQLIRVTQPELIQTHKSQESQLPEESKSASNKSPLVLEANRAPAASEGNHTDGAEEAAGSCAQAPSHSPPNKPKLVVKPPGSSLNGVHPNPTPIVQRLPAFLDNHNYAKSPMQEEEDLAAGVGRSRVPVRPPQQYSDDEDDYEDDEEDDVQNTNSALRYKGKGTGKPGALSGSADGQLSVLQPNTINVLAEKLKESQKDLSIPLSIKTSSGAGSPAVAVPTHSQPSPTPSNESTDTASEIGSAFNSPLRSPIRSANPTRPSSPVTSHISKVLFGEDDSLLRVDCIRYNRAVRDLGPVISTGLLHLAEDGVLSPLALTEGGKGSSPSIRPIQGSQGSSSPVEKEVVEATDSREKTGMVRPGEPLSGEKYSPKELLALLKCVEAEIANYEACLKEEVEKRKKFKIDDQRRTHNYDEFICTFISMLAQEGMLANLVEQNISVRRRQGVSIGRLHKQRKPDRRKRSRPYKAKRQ
Outline: as §1

[4] = target: EIF3F (UniProt O00303)
Outline: as §1

[5] = target: EIF3H (UniProt O15372)
Outline: as §1

[6] = target: T3, FAM105A (UniProt Q9NUU6)
T3 sequence (whole entry): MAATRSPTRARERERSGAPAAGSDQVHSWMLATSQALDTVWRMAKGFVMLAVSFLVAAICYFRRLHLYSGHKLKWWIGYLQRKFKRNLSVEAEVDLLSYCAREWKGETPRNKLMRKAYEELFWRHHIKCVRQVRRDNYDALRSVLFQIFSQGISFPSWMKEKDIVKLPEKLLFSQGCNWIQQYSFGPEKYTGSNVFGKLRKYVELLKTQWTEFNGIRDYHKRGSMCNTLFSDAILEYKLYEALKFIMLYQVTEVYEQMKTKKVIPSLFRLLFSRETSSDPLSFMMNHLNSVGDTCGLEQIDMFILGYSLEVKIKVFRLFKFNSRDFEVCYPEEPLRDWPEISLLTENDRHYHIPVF
Outline: as §1

[7] = target: OTUB1 (UniProt Q96FW1)
Outline: as §1

[8] = target: T4, OTUD4 (UniProt Q01804)
T4 sequence (whole entry): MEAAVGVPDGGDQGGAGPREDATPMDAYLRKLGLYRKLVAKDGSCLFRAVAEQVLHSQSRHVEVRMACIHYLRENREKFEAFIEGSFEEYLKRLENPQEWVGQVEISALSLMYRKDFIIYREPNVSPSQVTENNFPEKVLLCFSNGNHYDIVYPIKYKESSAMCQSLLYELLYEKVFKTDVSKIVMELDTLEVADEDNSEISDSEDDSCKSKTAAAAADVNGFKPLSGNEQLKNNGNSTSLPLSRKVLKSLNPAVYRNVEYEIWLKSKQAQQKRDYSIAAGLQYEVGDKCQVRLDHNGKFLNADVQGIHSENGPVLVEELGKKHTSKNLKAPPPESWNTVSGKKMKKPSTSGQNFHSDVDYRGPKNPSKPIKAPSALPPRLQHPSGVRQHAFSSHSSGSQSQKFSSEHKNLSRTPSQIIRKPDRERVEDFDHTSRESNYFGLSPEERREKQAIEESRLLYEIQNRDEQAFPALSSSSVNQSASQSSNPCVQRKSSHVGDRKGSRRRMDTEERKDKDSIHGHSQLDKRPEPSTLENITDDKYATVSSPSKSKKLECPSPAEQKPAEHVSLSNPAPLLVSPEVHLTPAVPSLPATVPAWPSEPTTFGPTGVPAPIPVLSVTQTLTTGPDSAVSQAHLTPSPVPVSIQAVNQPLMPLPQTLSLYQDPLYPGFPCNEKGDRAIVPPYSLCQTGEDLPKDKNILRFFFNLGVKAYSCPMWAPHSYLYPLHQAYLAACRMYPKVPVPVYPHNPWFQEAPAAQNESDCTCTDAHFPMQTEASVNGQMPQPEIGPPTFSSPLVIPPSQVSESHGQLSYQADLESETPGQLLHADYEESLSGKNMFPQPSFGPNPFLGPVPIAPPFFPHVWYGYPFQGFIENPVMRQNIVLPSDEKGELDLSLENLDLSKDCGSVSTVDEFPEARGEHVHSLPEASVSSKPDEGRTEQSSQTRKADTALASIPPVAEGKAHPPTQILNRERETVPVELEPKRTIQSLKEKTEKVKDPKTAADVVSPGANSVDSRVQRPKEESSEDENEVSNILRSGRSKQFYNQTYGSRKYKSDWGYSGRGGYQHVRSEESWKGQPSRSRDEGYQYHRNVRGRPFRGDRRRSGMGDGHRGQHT
Outline: as §1

[9] = target: T5, OTUD5 (UniProt Q96G74)
T5 sequence (whole entry): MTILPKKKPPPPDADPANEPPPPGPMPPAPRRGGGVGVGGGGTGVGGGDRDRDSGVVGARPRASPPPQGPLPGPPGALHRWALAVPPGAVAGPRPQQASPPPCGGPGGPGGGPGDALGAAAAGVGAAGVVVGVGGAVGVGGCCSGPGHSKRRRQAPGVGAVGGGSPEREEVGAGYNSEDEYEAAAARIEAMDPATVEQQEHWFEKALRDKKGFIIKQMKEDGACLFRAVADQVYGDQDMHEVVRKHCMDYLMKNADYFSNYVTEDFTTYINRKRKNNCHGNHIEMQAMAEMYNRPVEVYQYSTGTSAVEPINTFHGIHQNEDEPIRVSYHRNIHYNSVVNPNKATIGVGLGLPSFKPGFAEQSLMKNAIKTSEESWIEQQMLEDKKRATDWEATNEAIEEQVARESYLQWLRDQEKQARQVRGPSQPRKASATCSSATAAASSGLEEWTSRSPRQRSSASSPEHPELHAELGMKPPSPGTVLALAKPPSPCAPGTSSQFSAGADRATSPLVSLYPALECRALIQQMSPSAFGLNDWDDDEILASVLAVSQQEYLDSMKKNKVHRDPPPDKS
Outline: as §1

Measured: log2 ratio of Biotin-Ahx-Ub-VS probe labelling

Chain of EIF3F (O00303 whole entry): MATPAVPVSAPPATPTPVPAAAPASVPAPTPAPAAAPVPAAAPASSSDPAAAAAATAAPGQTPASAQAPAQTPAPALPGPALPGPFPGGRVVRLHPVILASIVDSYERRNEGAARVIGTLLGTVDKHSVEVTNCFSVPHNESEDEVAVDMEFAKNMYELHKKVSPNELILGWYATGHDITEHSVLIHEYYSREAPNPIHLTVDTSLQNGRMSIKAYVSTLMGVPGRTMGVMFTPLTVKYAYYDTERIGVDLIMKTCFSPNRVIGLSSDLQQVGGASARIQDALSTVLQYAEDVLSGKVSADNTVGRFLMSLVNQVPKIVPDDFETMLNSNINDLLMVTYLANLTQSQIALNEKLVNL
Chain of EIF3H (O15372 whole entry): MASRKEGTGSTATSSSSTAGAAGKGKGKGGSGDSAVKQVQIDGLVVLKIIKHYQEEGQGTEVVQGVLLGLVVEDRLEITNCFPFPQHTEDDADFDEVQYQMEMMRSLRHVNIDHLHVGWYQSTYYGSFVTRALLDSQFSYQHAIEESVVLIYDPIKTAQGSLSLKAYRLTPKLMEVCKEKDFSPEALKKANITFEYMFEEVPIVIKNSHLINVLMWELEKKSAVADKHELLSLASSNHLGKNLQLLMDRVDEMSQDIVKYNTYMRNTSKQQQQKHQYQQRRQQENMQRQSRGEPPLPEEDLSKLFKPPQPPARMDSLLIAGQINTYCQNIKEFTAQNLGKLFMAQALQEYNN
Chain of ATXN3 (P54252 whole entry): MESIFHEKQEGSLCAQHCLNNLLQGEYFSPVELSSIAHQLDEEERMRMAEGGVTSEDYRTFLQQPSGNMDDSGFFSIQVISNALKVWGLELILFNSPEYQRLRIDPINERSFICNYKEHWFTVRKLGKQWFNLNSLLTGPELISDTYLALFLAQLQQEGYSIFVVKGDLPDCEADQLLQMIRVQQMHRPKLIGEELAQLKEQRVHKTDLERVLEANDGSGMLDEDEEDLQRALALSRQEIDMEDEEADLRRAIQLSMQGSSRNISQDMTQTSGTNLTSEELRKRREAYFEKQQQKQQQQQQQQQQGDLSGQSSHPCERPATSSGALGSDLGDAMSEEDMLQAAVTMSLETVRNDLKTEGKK
Chain of OTUB1 (Q96FW1 whole entry): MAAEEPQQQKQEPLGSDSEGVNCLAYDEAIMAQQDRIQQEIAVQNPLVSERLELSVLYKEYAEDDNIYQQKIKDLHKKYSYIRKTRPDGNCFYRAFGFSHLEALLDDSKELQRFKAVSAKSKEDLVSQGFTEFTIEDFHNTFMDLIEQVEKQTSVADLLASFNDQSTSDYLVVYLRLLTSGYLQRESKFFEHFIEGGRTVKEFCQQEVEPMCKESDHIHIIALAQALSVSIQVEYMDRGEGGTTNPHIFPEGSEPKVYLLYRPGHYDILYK

Cc1cc(C2CCCN2C(=O)CCl)nn1C.Cl (centres undefined)
inactive: [1] 0.0249 | [2] -0.374 | [3] -0.0558 | [4] -0.11 | [5] -0.0784 | [6] 0.201 | [7] -0.0124 | [8] -0.0857 | [9] -0.157
